This is an account of results in PubChem BioAssay (NCATS).

Molecules are shown by their SMILES. Several values for one entry are separate records, joined by “and”; a condition that tells them apart may be missing. Equal entries are not always repeated. A number with no mark means an inactive call. Records with an inconclusive call do not appear. Activity calls are given as the source filed them. Unless noted, calls come from the whole dose curve; as a rule, active = well fitted curve in the direction sought with a large enough effect; inconclusive = small, poorly fitted or top-dose-only effect, or another doubt; inactive = no such curve, though single readings can be large; an effect the other way counts as inactive or inconclusive. Where a SMILES comes first, the peptide text is derived from it. [ ]: non-standard residue; d: D form. pGlu = O=C1CC[C@@H](C(=O)O)N1; Thz = O=C(O)[C@@H]1CSCN1

Experiment [1] deals with Tov-21-G. The experiment in a line: Primary qHTS to identify gynecologic anti-cancer compounds using libraries of approved drugs and bioactive compounds (AID 1345084). For activity change, negative = cytotoxicity: % is set by controls: 0 for no effect and ±100 for the full control effect. Note: nearly all actives have a fitted effect of over 55% in size. Note: potency is the fitted concentration of half-maximal effect. To be noted: Gynecologic cancer cell panel viability, ATPlite luminescence, 48 h; series mostly up to 57.5 µM. Summed up:
(§1)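 48 h compound exposure at 37 C, 5% CO2; five-point qHTS. ATPlite luminescence readout of cell ATP.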
In general terms: qHTS replaces the single test concentration by a dilution series.

Experiment [2] deals with Tov112D. Described as above. To be noted: Gynecologic cancer cell panel viability, ATPlite luminescence, 48 h; series mostly up to 57.5 µM. Summed up: as §1
Experiment [3] is described as follows: Drug repurposing screens with cells derived from glioblastoma tumor samples (AID 1345199). For activity, negative = cell killing: % is set by controls: 0 for no effect and ±100 for the full control effect. Note: nearly all actives have a fitted effect of over 40% in size. Note: potency is the fitted concentration of half-maximal effect. To be noted: GBM patient neurospheres viability, ATP luminescence, 48 h. Summed up: (§2)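 Four patient lines of CD133+ GBM neurospheres were screened at several concentrations; hits were retested in those lines plus three slower-growing GBM lines, using 48-hour treatment and ATP-based viability.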

In experiment [4] the test system is astro. The description is as above. The note with it: viability, ATP luminescence, 48 h; series mostly up to 45.9 µM. Summed up: as §2
Experiment [5] concerns the target Nuclear receptor subfamily 1 group I member 2 (Rattus norvegicus) (UniProt Q9R1A7). Nature of the experiment: qHTS assay for small molecule activators of the rat pregnane X receptor (rPXR) signaling pathway (AID 651751; call rule not given here; note: 0% is about no effect). To be noted: rPXR reporter cells, luciferase (One-Glo), 24 h.
The nature of experiment [6]: qHTS assay for small molecule activators of the human pregnane X receptor (PXR) signaling pathway (AID 720659; call rule not given here; note: 0% is about no effect). To be noted: DPX-2 HepG2 CYP3A4-luciferase, 24 h; series mostly up to 92.3 µM.
Experiment [7] can be described thus: qHTS assay to identify inhibitors of the type 1 interferon - major histocompatibility complex class I in skeletal muscle: Counter screen cell viability and HiBit confirmation (AID 1347412). Note: potency is the fitted concentration of half-maximal effect; nearly all actives have a fitted effect of over 60% in size. The note with it: iHSKM muscle cells + IFN-b, HiBiT or CellTiter-Glo, 24 h. Summed up:
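HLA-B*08:01–HiBiT knock-in immortalized human myoblasts (C25cl48) stimulated with 4.0 ng/ml human IFN-beta and dosed with compound in a 12-point 1:3 titration (top final 46 uM). After 24 hrs at 37 C, HiBiT lytic luminescence or CellTiter Glo ATP read out.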

The mark [8] stands for this setting: at 45.9 µM (top of the series), tumour line B.
Setting [9] is: at 45.9 µM (top of the series), tumour line D.
Where [10] appears, read: at 46 µM (top of the series), tumour line A.
Where [11] appears, read: at 46.1 µM (top of the series), tumour line C.

Sequence of Nuclear receptor subfamily 1 group I member 2 (Rattus norvegicus) (Q9R1A7 whole entry, looked up): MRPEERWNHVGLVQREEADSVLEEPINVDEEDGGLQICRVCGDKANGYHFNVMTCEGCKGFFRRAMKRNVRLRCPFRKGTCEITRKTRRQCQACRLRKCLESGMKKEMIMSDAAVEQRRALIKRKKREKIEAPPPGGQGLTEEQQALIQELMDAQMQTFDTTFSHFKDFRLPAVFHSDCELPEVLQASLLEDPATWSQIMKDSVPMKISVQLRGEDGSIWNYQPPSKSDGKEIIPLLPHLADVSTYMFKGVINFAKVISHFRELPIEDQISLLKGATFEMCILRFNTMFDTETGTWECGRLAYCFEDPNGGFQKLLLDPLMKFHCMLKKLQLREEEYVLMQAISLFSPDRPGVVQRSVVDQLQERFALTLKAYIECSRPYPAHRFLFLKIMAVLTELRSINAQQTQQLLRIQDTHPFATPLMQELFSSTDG

On to `O=C1CC[C@@H](C(=O)N2CSC[C@H]2C(=O)O)N1` ([pGlu]-[Thz]-OH), for which the Potency entry in experiment [1], in experiment [2] and in experiment [4] was “inactive” in each case. For the same compound, the activity, negative = cell killing in experiment [3] (setting [8]) was -16.5%; in experiment [3] (setting [9]), -0.509%; in experiment [3] (setting [10]) it was -28.4%; in experiment [3] (setting [11]) it was -18.5%.
Regarding `O=C1CN(/N=C/c2ccc([N+](=O)[O-])o2)C(=O)N1`, the Potency result in experiment [1], in experiment [2] and in experiment [4] was “inactive” in each case. Besides, the activity, negative = cell killing in experiment [3] (setting [8]) was -5.05%; in experiment [3] (setting [9]), -3.4%; in experiment [3] (setting [10]), -24.2%; in experiment [3] (setting [11]) it was -8.71%. Further, the max response in experiment [5] was -1.4%. Besides, the outcome in experiment [6] was inactive.
Take `CCC1C(=O)OCC1Cc1cncn1C` (configuration not stated): the Potency result in experiment [1] and in experiment [2] was “inactive” each time. The activity, negative = cell killing was -2.95% in experiment [3] (setting [8]), -8.25% in experiment [3] (setting [9]), -25.3% in experiment [3] (setting [10]) and -11.8% in experiment [3] (setting [11]).
Regarding `CC1(C)S[C@@H]2[C@H](NC(=O)[C@H](N)c3ccc(O)cc3)C(=O)N2[C@H]1C(=O)O`, the Potency result in experiment [1] and in experiment [2] was “inactive” each time. Besides, the activity, negative = cell killing was 2.03% in experiment [3] (setting [8]), 3.17% in experiment [3] (setting [9]), -16.6% in experiment [3] (setting [10]) and -0.658% in experiment [3] (setting [11]).
Regarding `Nc1c(CC(=O)O)cccc1C(=O)c1ccc(Br)cc1`, the Potency entry in experiment [1], in experiment [2] and in experiment [4] was “inactive” in each case. For the same compound, the activity, negative = cell killing is -6.17% in experiment [3] (setting [8]), -6.69% in experiment [3] (setting [9]), -19.8% in experiment [3] (setting [10]) and 10.2% in experiment [3] (setting [11]).
Turning to `CC(=O)SCC(CC(=O)c1ccc(C)cc1)C(=O)O` (configuration not stated), the Potency entry in experiment [1] and in experiment [2] was “inactive” throughout. Moreover, the activity, negative = cell killing in experiment [3] (setting [8]) was -14.9%; in experiment [3] (setting [9]), -21.8%; in experiment [3] (setting [11]), 1.92%.
For `COc1cc(CNC(=O)CCCC/C=C/C(C)C)ccc1O`, the Potency result in experiment [1], in experiment [2] and in experiment [4] was “inactive” throughout. Moreover, the values for the activity, negative = cell killing in experiment [3] (setting [8]), in experiment [3] (setting [9]) and in experiment [3] (setting [11]) were -4.61%, -7.09% and 17.4%, respectively. Besides, in experiment [3] (tumour line A), the Potency was 11.2 µM (active). In addition, the max response in experiment [5] is 0.324% and -3.76%.
For the compound `CC(=O)O[C@H]1C[C@@]2(C)[C@@H](C[C@@H](O)[C@H]3[C@@]4(C)CC[C@@H](O)[C@@H](C)[C@@H]4CC[C@@]32C)/C1=C(\CCC=C(C)C)C(=O)O`, the Potency result in experiment [1] and in experiment [2] was “inactive” throughout. Moreover, the values for the activity, negative = cell killing in experiment [3] (setting [8]), in experiment [3] (setting [9]) and in experiment [3] (setting [11]) were -17.2%, 1.56% and -26.3%, respectively.
As for `O=C(O)c1ccccc1Nc1cccc(C(F)(F)F)c1`, the Potency result in experiment [1] and in experiment [2] was “inactive” in each case. Further, the activity, negative = cell killing in experiment [3] (setting [8]) is -9.13%; in experiment [3] (setting [9]) it was -1.02%; in experiment [3] (setting [10]), -4.14%; in experiment [3] (setting [11]), -6.5%. Further, the max response in experiment [5] was 1.7%. Moreover, in experiment [6], the outcome was inactive.
Consider `CCCCCCCCCCCC(=O)[O][Sn]([CH2]CCC)([CH2]CCC)[O]C(=O)CCCCCCCCCCC`, for which the Potency result in experiment [1], in experiment [2] and in experiment [4] was “inactive” in each case. The activity, negative = cell killing in experiment [3] (setting [8]) was -6.49%; in experiment [3] (setting [9]), -3.33%; in experiment [3] (setting [10]), -28.7%; in experiment [3] (setting [11]) it was -3.83%.
In the case of `CC1(C)[C@@H](O[C@H]2O[C@H](C(=O)O)[C@@H](O)[C@H](O)[C@H]2O[C@@H]2O[C@H](C(=O)O)[C@@H](O)[C@H](O)[C@H]2O)CC[C@]2(C)[C@H]3C(=O)C=C4[C@@H]5C[C@@](C)(C(=O)O)CC[C@]5(C)CC[C@@]4(C)[C@]3(C)CC[C@@H]12`, the Potency entry in experiment [1], in experiment [2] and in experiment [4] was “inactive” throughout. For the same compound, the activity, negative = cell killing is -9.84% in experiment [3] (setting [8]), 5.57% in experiment [3] (setting [9]), -2.05% in experiment [3] (setting [10]) and 21.2% in experiment [3] (setting [11]).
Consider `O=C(O)Cc1cccc(-c2cc(CCCCCCc3ccc(O[C@H]4O[C@H](CO)[C@@H](O)[C@H](O)[C@@H]4O)c(-c4cccc(CC(=O)O)c4)c3)ccc2O[C@H]2O[C@H](CO)[C@@H](O)[C@H](O)[C@@H]2O)c1`, for which the activity change, negative = cytotoxicity in experiment [1] was 4.72% [at 0.462 µM]; in experiment [2] it was 13.8% [at 0.462 µM]. For the same compound, the activity, negative = cell killing in experiment [3] (setting [8]) is -15%; in experiment [3] (setting [9]), -11.6%; in experiment [3] (setting [10]), -35.4%; in experiment [3] (setting [11]), 0.695%.
For the compound `[O-][n+]1ccccc1SSc1cccc[n+]1[O-]`, the Potency in experiment [1] was 1.41 µM (active); in experiment [2] it was 2.82 µM (active); in experiment [3] (tumour line A), 7.08 µM (active); in experiment [3] (tumour line B), 15.8 µM (active); in experiment [3] (tumour line D), 7.08 µM (active); in experiment [7] (HiBiT), 0.496 µM (active). The Potency in experiment [7] (Viability) was 0.991 µM (active). The activity, negative = cell killing in experiment [3] (setting [11]) was -16.3%.
Turning to `Nc1cc(-c2ccncc2)c[nH]c1=O`, the Potency entry in experiment [1] and in experiment [2] was “inactive” throughout. In addition, the activity, negative = cell killing in experiment [3] (setting [8]) is -15%; in experiment [3] (setting [9]), 3.16%; in experiment [3] (setting [10]), -22.8%; in experiment [3] (setting [11]), -16.3%. Also, in experiment [5], the max response was -2.86%. In addition, in experiment [6], the compound was classed as inactive.
With `c1ccc2sc(SSc3nc4ccccc4s3)nc2c1`, the Potency result in experiment [1], in experiment [2] and in experiment [4] was “inactive” throughout. The activity, negative = cell killing in experiment [3] (setting [8]) is -16.9%; in experiment [3] (setting [9]) it was -20.4%; in experiment [3] (setting [10]), -26.6%; in experiment [3] (setting [11]), -28%. Besides, the max response in experiment [5] was -2.5% and 11.1%. The call in experiment [6] was inactive.
Turning to `Cc1onc(-c2c(F)cccc2Cl)c1C(=O)N[C@@H]1C(=O)N2[C@@H]1SC(C)(C)[C@@H]2C(=O)O`, the Potency result in experiment [1] and in experiment [2] was “inactive” in each case. The activity, negative = cell killing in experiment [3] (setting [8]) was -10.7% and -14.2%; in experiment [3] (setting [9]) it was 14.3% and -22.2%; in experiment [3] (setting [10]) it was -14.1% and -18%; in experiment [3] (setting [11]), 9.01% and 7.31%.
